Reference: PubChem BioAssay (NCI)
This is part of a sample that, as a whole, favours compounds with a hit. Of some 83,000 tested, about 20% had one in any assay.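 48-hour exposure, single concentration, 96-well plates; percent growth endpoint where 0 means no net growth. Active: below 10.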 Unmarked numbers belong to inactive results. Calls of active or inactive are those of the source.

Assays:
Assay in all cases: NCI-60 one-dose screen, 48 h (100 = growth as untreated, 0 = no growth, -100 = all killed)
Conditions in all cases: 10 µM unless noted
HT29 colon = tested on: HT29 colon
SNB-75 CNS = tested on: SNB-75 CNS
U251 CNS = tested on: U251 CNS
PC-3 prostate = tested on: PC-3 prostate
SK-MEL-5 melanoma = tested on: SK-MEL-5 melanoma
UACC-62 melanoma = tested on: UACC-62 melanoma
LOX IMVI melanoma = tested on: LOX IMVI melanoma
SK-MEL-28 melanoma = tested on: SK-MEL-28 melanoma
SK-MEL-2 melanoma = tested on: SK-MEL-2 melanoma
SNB-19 CNS = tested on: SNB-19 CNS

Row | SMILES | growth (HT29 colon) | growth (SNB-75 CNS) [%] | growth (U251 CNS) | growth (PC-3 prostate) | growth (SK-MEL-5 melanoma) | growth (UACC-62 melanoma) | growth (LOX IMVI melanoma) | growth (SK-MEL-28 melanoma) | growth (SK-MEL-2 melanoma) | growth (SNB-19 CNS) [%]
1 | CCC1=C(c2ccc(OC)cc2)C(C)(C)Oc2c1ccc(O)c2CN1CCCC1 | 50.4% | 41.3 | -25.4% (active) | 47.1% | -97.6% (active) | 10.5% | -59.7% (active) | -75.6% (active) | -58.5% (active) | 
2 | C[C@]12CC[C@@H]3c4ccc(O)cc4CC[C@H]3[C@@H]1CC[C@@H]2NS(=O)(=O)c1cccc(Br)c1 | 61.6% | 72.7 |  | 38.7% |  | 70% |  | 88.3% |  | 95.2
3 | COc1ccc2nc3cc(Cl)ccc3c(N3CCN(c4ccnc(Nc5ccc(F)cc5)n4)CC3)c2c1 | 83.3% | 69.1 |  | 67.3% |  |  |  | 104% |  | 82.4
4 | CC(C)c1nc(N(C)S(C)(=O)=O)nc(-c2ccc(F)cc2)c1/C=C/[C@@H](O)C[C@@H](O)CC(=O)O | 104% | 107 |  | 69.3% |  | 102% | 81.3% | 107% | 97.8% | 115
5 | Cc1cc2c(cc1[N+](=O)[O-])NC(CNC(C)C)CC2 (stereo unspecified) | 88.8% | 67.7 |  |  | 96.8% | 98.7% | 91.3% | 114% | 112% | 87
6 | CCOC(=O)c1c(C)c(C(=O)OCC)n(C)c1C | 88.5% | 83.6 | 99.5% |  | 126% | 83.8% | 103% | 116% |  | 
7 | COc1ccc2c(c1)C(=O)c1c-2c(OCCN(C)C)nc2cc(OC)ccc12 | -43.6% (active) | 31.6 | -68.7% (active) | 10.1% | -48.6% (active) | 7.14% (active) | -89.2% (active) | 29.7% | 30.9% | 
8 | CSc1ncc2ncn(C3OC(CO)C(O)C3O)c2n1 (stereo unspecified) | 108% | 96 | 103% |  | 129% | 103% | 108% | 115% |  | 
9 | CCN(CC)CCNc1ccc(Cl)cc1Cl | 101% | 98.5 | 102% | 97.3% | 103% | 112% | 102% |  | 108% | 
10 | CCN1CCN(c2cc(-c3cn[nH]c3-c3cc(C)cc(OC)c3)nc(-c3cccnc3)n2)CC1 | 33.4% | 75.9 |  | 100% | 81.9% | 102% | 56.7% | 87.4% | 93.6% | 
11 | COc1ccc2nc(-c3ccc(-n4cncc4-c4ccc(OC)c(N)c4)cc3)sc2c1 | 96.8% |  | 105% | 84.6% | 105% | 101% | 113% | 106% | 112% | 98.6
12 | Cc1ccc(NC(=O)Nc2ccc(-c3cccnc3)cc2N2CCC(CO)CC2)cc1 | 5.68% (active) | 15.3 | 11.3% | 51.8% | -46.1% (active) |  | 33.3% | 9.36% (active) | 33.7% | 
13 | Clc1ccc2c(Nc3ccc4oc(NCCN5CCCC5)nc4c3)ccnc2c1 | 38.1% | 79.8 |  | 79.9% | 99.1% | 94.2% | 29.5% | 89.6% | 105% | 
14 | CCCCCCCCCCCCCCCCN=C(CC(=O)O)C(=O)O | 82.1% | 91.6 | 101% | 91.9% | 113% |  | 90.5% | 103% | 92.8% | 
15 | N#CCCCCCn1c2ccccc2c2c3c(c4c5ccccc5[nH]c4c21)C(=O)N(O)C3=O | 3.99% (active) | 29.4 |  | -3.49% (active) | -97% (active) | -35.7% (active) | -81% (active) | -2.36% (active) | 3.52% (active) | 
16 | CCN(CC)CCCNCCCNc1cc(OC)cc2cccnc12 | 40% | 82.8 | 77.9% | 82.4% | 92.1% |  | 80.3% | 99.4% | 101% | 
17 | CCC1=C(c2ccc(OC)cc2)C(C)(C)Oc2cc(O)c(CN3CCCC3)cc21 | 66.6% | 75 | 82.5% | 70.5% | 67% | 90.1% | 59.3% | 101% | 86.3% | 
18 | COc1ccc2nc3cc(Cl)ccc3c(Nc3cc(C(C)C)c(O)cc3C)c2c1 | 5.84% (active) | 63.7 | 19.5% |  | -91% (active) | 65.8% | 26.8% | 71.4% |  | 
19 | c1cnc2ccc3ncccc3c2c1 | 113% | 89.5 | 104% |  | 106% | 99.2% | 97.9% | 85.5% |  | 
20 | COc1ccc2c3c(c(OCCCN(C)C)nc2c1)-c1ccc(Cl)cc1C3=O | -80.8% (active) | 53 | -84.9% (active) | -19.5% (active) | 39.2% | -49% (active) | -93.3% (active) | -74.2% (active) | 72.5% | 
21 | CCCCCCCC1(C)NC(=O)NC1=O (stereo unspecified) | 114% | 84.5 | 99.5% |  | 106% | 106% | 103% | 87.7% |  | 
22 | CC(O)c1nc2c(c(=O)n(C)c(=O)n2C)n1C (stereo unspecified) | 113% | 102 | 102% |  | 104% | 102% | 104% | 126% |  | 
23 | CC(=O)NC1(C(=O)O)CCCC1 | 116% | 102 | 107% |  | 112% | 110% | 106% |  |  | 
24 | O=C(/C=C/c1ccccc1Cl)c1ccc(O)cc1 | 14.5% | 46.7 | 31.4% |  | 58.1% | 73.4% | 36.2% |  |  | 
25 | CC1=CC(=O)C(C(C)=Nc2ccccc2Cl)C(=O)O1 (stereo unspecified) | 101% | 83.6 | 103% |  | 120% | 98% | 83.6% | 105% |  | 
26 | CCCCCCCC/C=C/CCCCCCCC1=NC(C)(C)CN1CCO | -42.1% (active) |  | -35.5% (active) | 22.8% | 3.21% (active) | -64.4% (active) | -74.6% (active) | -68.4% (active) |  | 60.5
27 | CCOC(=O)c1cc(-c2cccnc2)nc2c(Cl)cc(Cl)cc12 | 88% | 104 | 70.3% |  | 101% | 95.6% | 98.2% | 129% |  | 
28 | COc1ccc(-c2c(N)noc2-c2cc(OC)c3c(c2)OCCO3)cc1 | 8.42% (active) |  | 25.5% | 26.8% | -21.3% (active) | 32.7% | 19.6% |  |  | 46.2
